Among the data in PubChem BioAssay are composite z-score and z-score values, retold here.

The structures appear in SMILES notation. Activity calls are given as the source filed them. Unless noted, the rule behind the calls is not given here.

Test [1] in a line: compounds binding Alexa647 anti-His antibody – biochemical, small-molecule microarray, 635 nm fluorescence, artefact control for SMM control protein annotation, primary screen (AID 1128).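 Note: score merges feature fluorescence with signal-to-noise for each printed compound spot.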 To be noted: higher = more signal.
The subject of test [2] is Human papillomavirus type 1a E7 protein (residues 1-88). Briefly: HPV1a E7 small-molecule binders, primary screen, biochemical, small-molecule microarray, residues 1-88, 635 nm (AID 1129). As to conditions: small-molecule microarray binding, fluorescence 635 nm; higher = more signal.
The target in test [3] is Focal adhesion kinase 1 (Homo sapiens) (UniProt Q05397). Briefly: PTK2 protein binding on printed compound slides – biochemical, small-molecule microarray, 635/667 nm fluorescence, BSA, DTT, primary screen (AID 1130).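 Note: composite of spot emission at 667 nm and signal to noise over triplicate slides.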 As to conditions: 635 nm fluorescence, higher = more signal.
In test [4] the test system is Fibrinogen (Alexa647-labelled). Briefly: Alexa647-fibrinogen binding to printed small molecules – biochemical, small-molecule microarray, 635/667 nm fluorescence, artefact control for SMM control-protein annotation, profiling panel (AID 1131).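 Note: z-score merges 667 nm fluorescence with per-spot signal-to-noise over triplicate slides.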 As to conditions: fibrinogen-A647 binding fluorescence, higher = more signal.
Test [5] has as its target Follistatin (Homo sapiens) (UniProt P19883). Description: FST protein binding to printed compounds – biochemical, small-molecule microarray, 635/667 nm fluorescence, primary screen (AID 1132). As to conditions: 635 nm fluorescence, higher = more signal.
Test [6] addresses Fibroblast growth factor 2 (Homo sapiens) (UniProt P09038). Description: basic fibroblast growth factor binding to printed compounds – biochemical, small-molecule microarray, 635/667 nm fluorescence, primary screen (AID 1133). As to conditions: FGF2, fluorescence 635/667, higher = more signal.
Test [7] can be described thus: JC-1 mitochondrial potential readout, lung cancer cells – cell-based, A549, JC-1 fluorescence, basal, 24 h, 100 nL, profiling panel (AID 1138).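 Note: A549 lung adenocarcinoma cells under basal conditions with no added stimulus; test concentration not given here.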 To be noted: higher = more signal.
The subject of a further test is Lefty1. Description: Lefty1 protein binding to printed compounds – biochemical, small-molecule microarray, 635/667 nm fluorescence, primary screen (AID 1139). To be noted: fluorescence 635/667, higher = more signal.
In test [8] the test system is wheat germ agglutinin (Triticum aestivum), Alexa647-labelled. Description: Alexa647-WGA lectin binding to printed small molecules – biochemical, small-molecule microarray, 635/667 nm fluorescence, artefact control for SMM control-protein annotation, profiling panel (AID 1140).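 Note: score merges 667 nm feature emission with signal to noise over triplicate slides.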 As to conditions: WGA-A647 binding, 635 nm fluorescence, higher = more signal.
In test [9] the target is Luciferin 4-monooxygenase (Photinus pyralis) (UniProt P08659). Briefly: inhibition of purified Photinus pyralis luciferase – biochemical, luminescence, purified enzyme, 2006 set, primary screen (AID 1141).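 Note: cell-free assay with purified firefly luciferase at 100 ng per well in PBS; test concentration not given here.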 To be noted: purified firefly luciferase, SteadyGlo luminescence, 30 min; higher = more signal, called active from +8 up or from −8 down.
Test [10] has as its system Wnt5a (protein binding on small-molecule microarray). Description: small molecules binding Wnt5a protein – biophysical, small-molecule microarray, 635/667 nm fluorescence, primary screen (AID 1142).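 Note: fluorescence read at 667 nm with signal to noise per printed feature.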 To be noted: 635 nm fluorescence, higher = more signal.
Test [11] in a line: ATP-based viability of Huh7 replicon cells – cell-based, CellTiter-Glo luminescence, basal, 48 h, cytotoxicity control for HCV replication inhibitor project, primary screen (AID 1143).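 Note: Huh7 hepatoma cells carrying a hepatitis C replication reporter with no stimulus; test concentration not given here.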 As to conditions: higher = more signal, called active from +8 up or from −8 down. Background: Replicon systems follow genome replication, usually without infectious particles.
The nature of test [12]: Pseudomonas biofilm growth suppression – PAO1 strain, BacTiter-Glo luminescence, LB-PBS, primary screen (AID 1144). As to conditions: P. aeruginosa PAO1 biofilm, 12 h, higher = more signal.
Test [13] is described as follows: basal CRE-LacZ reporter activity in PC12 – cell-based, unstimulated, primary screen (AID 1145). To be noted: no forskolin, luminescence, 4.5 h, higher = more signal, called active from +8 up or from −8 down.
Test [14] is described as follows: forskolin-driven CRE-LacZ activity in PC12 – cell-based, CRE-LacZ reporter, forskolin-stimulated, primary screen (AID 1146).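 Note: PC12 cells with 6xCRE LacZ reporter stimulated by forskolin 10 µM; beta-galactosidase reporter signal reflecting CREB driven transcription.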 To be noted: luminescence, 4.5 h, higher = more signal, called active from +8 up or from −8 down.
Test [15] deals with Streptavidin (Streptomyces avidinii) (UniProt P22629). Description: compounds binding control protein streptavidin – biophysical, small-molecule microarray, 635/667 nm fluorescence, artefact control for SMM compound annotation, primary screen (AID 1147).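 Note: signal reflects streptavidin binding to arrayed compounds as a control protein.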 As to conditions: higher = more signal.
Test [16] in a line: probe aInhba binding on compound microarray – biochemical, small-molecule microarray, 635/667 nm fluorescence, primary screen (AID 1148).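 Note: score merges 667nm spot fluorescence with signal-to-noise for antibody binding to printed compounds.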 As to conditions: higher = more signal.
For test [17], the target named is Torsin-1A (Homo sapiens) (UniProt O14656). Description: TOR1A wild-type binding on microarray – cell lysate, small-molecule microarray, lysate, 635/667 nm, primary screen (AID 1149). To be noted: COS7 hTOR1A-WT lysate, 635 nm fluorescence, higher = more signal.
The target is the same in test [18]. Description: torsin A mutant lysate binding on microarrays – cell lysate, small-molecule microarray, COS7 lysate, 635/667 nm fluorescence, primary screen (AID 1150).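 Note: score pools 667 nm emission and signal to noise measuring lysate protein binding.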 To be noted: COS7 hTOR1A mutant lysate, 635 nm fluorescence, higher = more signal.
The subject of test [19] is Sonic hedgehog protein (Shh). Description: Sonic hedgehog microarray binding compounds – biochemical, small-molecule microarray, 635/667 nm fluorescence, primary screen (AID 1151).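 Note: Shh protein binding to compounds spotted on small-molecule microarray slides; score combines spot fluorescence intensity with signal-to-noise across triplicate slides.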 As to conditions: 635 nm fluorescence, higher = more signal.

Sequence of Torsin-1A (Homo sapiens) (O14656 whole entry, looked up): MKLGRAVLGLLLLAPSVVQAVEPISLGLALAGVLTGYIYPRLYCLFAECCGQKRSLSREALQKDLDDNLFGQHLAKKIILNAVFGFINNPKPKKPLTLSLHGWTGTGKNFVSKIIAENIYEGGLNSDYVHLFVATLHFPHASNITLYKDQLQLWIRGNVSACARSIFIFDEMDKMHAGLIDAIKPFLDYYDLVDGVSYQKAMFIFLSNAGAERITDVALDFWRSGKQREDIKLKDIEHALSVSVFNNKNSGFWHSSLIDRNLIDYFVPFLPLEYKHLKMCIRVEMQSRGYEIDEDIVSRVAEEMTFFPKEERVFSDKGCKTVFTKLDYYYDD
Sequence of Follistatin (Homo sapiens) (P19883 whole entry, looked up): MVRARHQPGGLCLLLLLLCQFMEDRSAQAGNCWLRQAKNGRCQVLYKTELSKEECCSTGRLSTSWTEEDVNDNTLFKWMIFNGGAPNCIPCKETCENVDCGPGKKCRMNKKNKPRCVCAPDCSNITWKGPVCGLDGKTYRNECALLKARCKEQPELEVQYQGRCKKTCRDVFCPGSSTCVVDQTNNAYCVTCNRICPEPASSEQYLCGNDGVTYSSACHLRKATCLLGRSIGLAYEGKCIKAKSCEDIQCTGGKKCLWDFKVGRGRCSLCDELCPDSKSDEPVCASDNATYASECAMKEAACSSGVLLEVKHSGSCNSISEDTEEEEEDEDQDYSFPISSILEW
Sequence of Focal adhesion kinase 1 (Homo sapiens) (Q05397 whole entry, looked up): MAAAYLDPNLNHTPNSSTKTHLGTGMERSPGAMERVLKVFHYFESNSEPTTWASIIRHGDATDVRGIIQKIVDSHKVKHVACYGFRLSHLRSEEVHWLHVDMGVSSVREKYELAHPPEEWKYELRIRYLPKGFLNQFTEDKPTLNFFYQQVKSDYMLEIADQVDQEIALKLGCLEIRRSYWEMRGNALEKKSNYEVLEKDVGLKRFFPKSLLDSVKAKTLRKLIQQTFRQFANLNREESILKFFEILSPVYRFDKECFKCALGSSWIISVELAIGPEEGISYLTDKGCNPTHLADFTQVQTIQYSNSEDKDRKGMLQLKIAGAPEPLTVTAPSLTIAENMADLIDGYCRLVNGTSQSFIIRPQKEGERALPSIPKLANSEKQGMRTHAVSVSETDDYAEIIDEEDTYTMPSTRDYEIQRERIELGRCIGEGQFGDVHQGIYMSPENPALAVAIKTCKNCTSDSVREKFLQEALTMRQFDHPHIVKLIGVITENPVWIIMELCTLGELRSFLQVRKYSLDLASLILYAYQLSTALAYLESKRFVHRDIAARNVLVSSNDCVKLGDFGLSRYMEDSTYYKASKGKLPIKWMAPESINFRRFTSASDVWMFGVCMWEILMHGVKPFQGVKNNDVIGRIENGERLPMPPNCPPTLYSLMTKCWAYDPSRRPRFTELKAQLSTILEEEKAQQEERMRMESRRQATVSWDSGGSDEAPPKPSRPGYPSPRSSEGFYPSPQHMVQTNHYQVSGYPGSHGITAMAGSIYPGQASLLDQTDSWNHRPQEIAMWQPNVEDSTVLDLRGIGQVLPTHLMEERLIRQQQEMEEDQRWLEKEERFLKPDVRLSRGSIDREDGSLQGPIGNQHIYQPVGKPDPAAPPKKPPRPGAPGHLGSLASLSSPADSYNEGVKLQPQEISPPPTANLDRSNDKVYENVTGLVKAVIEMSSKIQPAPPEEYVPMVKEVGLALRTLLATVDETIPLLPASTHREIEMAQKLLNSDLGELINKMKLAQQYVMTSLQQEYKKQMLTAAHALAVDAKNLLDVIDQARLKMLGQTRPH
Sequence of Luciferin 4-monooxygenase (Photinus pyralis) (P08659 whole entry, looked up): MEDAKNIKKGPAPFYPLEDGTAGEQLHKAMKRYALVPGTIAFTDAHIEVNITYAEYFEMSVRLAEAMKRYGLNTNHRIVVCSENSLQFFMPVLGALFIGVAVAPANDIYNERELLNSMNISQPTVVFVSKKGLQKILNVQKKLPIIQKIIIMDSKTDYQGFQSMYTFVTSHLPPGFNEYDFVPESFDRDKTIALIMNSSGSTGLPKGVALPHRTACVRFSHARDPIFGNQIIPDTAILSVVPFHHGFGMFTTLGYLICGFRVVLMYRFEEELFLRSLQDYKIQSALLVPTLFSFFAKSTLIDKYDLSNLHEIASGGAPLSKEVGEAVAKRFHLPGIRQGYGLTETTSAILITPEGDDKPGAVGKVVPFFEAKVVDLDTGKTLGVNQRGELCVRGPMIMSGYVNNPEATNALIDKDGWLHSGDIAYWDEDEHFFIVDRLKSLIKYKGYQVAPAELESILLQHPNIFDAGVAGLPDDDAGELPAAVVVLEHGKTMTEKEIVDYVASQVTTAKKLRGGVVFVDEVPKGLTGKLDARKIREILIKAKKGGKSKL
Sequence of Streptavidin (Streptomyces avidinii) (P22629 whole entry, looked up): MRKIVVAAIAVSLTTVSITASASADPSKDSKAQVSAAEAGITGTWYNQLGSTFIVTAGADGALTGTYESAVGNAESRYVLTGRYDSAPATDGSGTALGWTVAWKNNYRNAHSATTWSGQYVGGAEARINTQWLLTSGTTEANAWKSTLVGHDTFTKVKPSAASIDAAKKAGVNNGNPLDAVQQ
Sequence of Fibroblast growth factor 2 (Homo sapiens) (P09038 whole entry, looked up): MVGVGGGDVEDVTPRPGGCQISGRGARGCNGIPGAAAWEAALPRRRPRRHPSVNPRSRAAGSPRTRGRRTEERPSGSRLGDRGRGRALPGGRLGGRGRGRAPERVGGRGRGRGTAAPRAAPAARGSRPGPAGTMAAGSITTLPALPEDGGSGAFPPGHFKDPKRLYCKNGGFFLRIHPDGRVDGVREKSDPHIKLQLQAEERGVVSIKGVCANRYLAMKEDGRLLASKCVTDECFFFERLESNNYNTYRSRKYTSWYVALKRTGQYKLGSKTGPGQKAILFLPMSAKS

For the compound `CN(C)CCCN1C(=O)[C@@]2(c3ccc([N+](=O)[O-])cc3)CC(=O)N(CC34CC5CC(CC(C5)C3)C4)[C@@H]2c2ccc(CO)cc21`, the composite z-score in [1] was 1.98; in [2], -0.0813; in [3] it was -0.117; in [4] it was 0.926; in [5], 0.203; in test [6], -0.112. Moreover, the composite z-score in the test on Lefty1 is 0.13; in [8], 0.354; in [10], -0.199; in [15], -0.472; in test [16], -0.0963; in the test with Torsin-1A (Homo sapiens) [17], -0.524. Further, the composite z-score is -0.17 with Torsin-1A (Homo sapiens) [18] and 0.0109 in test [19]. Further, the z-score in test [7] is 1.72; in test [9] it was -0.701 (inactive); in test [11], 0.278 (inactive); in test [12], 0.878 (inactive); in test [13], -0.0259 (inactive); in test [14], -0.598 (inactive).
Turning to `[N-]=[N+]=Nc1ccccc1[C@H]1OC(c2ccc(OCCCO)cc2)=N[C@@]1(CCS(=O)(=O)c1ccccc1)C(=O)N1CCCCC1`, the composite z-score in test [1] is 2.65; in [2], 1.23; in test [3] it was 0.944; in test [4], 0.989; in test [5], 0.83; in test [6] it was -0.0535. The composite z-score with Lefty1 is -0.0647; in [8], 1.27; in test [10], 0.375; in [15] it was 1.89; in [16], 0.153; with Torsin-1A (Homo sapiens) [17], 0.456. The composite z-score with Torsin-1A (Homo sapiens) [18] is 1.01; in [19], -0.678. In addition, the z-score is -1.11 in test [7]; -11.7 (active) in test [9]; -4.28 (inactive) in test [11]; -1.21 (inactive) in test [12]; 0.47 (inactive) in test [13]; -0.993 (inactive) in test [14].
As for `O=C(O)[C@H]1C[C@H]2C(=O)N3CCC[C@H]3C(=O)N2[C@H]1c1cccc(OCCO)c1`, the composite z-score in test [1] was 2.79; in test [2] it was 0.658; in [3], -0.525; in [4] it was 0.0871; in test [5], 1.32; in test [6] it was 0.871. The composite z-score in the test on Lefty1 is 0.232; in [8], 0.227; in [10], 0.188; in test [15] it was -0.0748; in test [16], -0.154; with Torsin-1A (Homo sapiens) [17] it was 0.847. Moreover, the results for the composite z-score (with Torsin-1A (Homo sapiens) [18]; in [19]) were 1.57 and 0.643, respectively. Besides, the z-score in test [7] is 1.95; in [9], -1.97 (inactive); in test [11] it was -0.716 (inactive); in test [12], 0.0521 (inactive); in test [13], 0.818 (inactive); in test [14], 0.0548 (inactive).
For `C=CCNC(=O)[C@@H]1[C@H]2C(=O)O[C@H](c3ccccc3)[C@H](c3ccccc3)N2[C@H](c2ccc(OCCO)cc2)[C@@]12C(=O)N(C(=O)OCCOC)c1ccc(C#CC3=CCCCC3)cc12`, the composite z-score was 0.864 in [1]; 1.23 in [2]; 0.677 in test [3]; 0.871 in [4]; 1.31 in [5]; 0.985 in [6]. For the same compound, the composite z-score stood at 1.05 with Lefty1; 0.522 in test [8]; 0.335 in test [10]; 0.902 in test [15]; 0.104 in [16]; 0.694 in the test with Torsin-1A (Homo sapiens) [17]. Also, the composite z-score was determined as 0.823 with Torsin-1A (Homo sapiens) [18] and 1.46 in test [19]. The z-score in test [7] is -1.03; in [9], -1.25 (inactive); in test [11] it was -2.81 (inactive); in [12] it was 0.576 (inactive); in test [13], 0.2 (inactive); in test [14], 0.886 (inactive).
As for `CCOC(=O)C1=CC[C@@H](c2ccc([N+](=O)[O-])cc2)N(S(=O)(=O)c2ccc(C)cc2)[C@H]1c1ccccc1`, the composite z-score was determined as 1.89 in test [1]; 1.21 in [2]; 0.471 in [3]; 0.979 in [4]; 1.01 in test [5]; 0.554 in [6]. In addition, the composite z-score with Lefty1 was 0.969; in test [8] it was 0.695; in test [10] it was 0.503; in [15], 1.57; in test [16] it was 0.165; with Torsin-1A (Homo sapiens) [17] it was 0.149. For the same compound, the values for the composite z-score (with Torsin-1A (Homo sapiens) [18]; in [19]) were 0.763 and 1.39, respectively. For the same compound, the z-score was 1.26 in [7]; 1.94 (inactive) in [9]; -1.36 (inactive) in [11]; -0.41 (inactive) in [12]; 0.182 (inactive) in test [13]; 0.147 (inactive) in test [14].
